Common to all, as to parameters: scale not given: direction of the effect not stated beside the values
The target of assay [1] is Protein translocase subunit SecA (Escherichia coli (strain K12)) (UniProt P10408). Description: Assay to Identify E. coli SecA ATPase Inhibitors. In kind it is functional. The following applies: 30 µM.
Assay [2] deals with T1, Ubiquitin-activating enzyme e1, putative (Leishmania donovani (strain BPK282A1)) (UniProt E9BSI1).
T1 sequence (whole entry): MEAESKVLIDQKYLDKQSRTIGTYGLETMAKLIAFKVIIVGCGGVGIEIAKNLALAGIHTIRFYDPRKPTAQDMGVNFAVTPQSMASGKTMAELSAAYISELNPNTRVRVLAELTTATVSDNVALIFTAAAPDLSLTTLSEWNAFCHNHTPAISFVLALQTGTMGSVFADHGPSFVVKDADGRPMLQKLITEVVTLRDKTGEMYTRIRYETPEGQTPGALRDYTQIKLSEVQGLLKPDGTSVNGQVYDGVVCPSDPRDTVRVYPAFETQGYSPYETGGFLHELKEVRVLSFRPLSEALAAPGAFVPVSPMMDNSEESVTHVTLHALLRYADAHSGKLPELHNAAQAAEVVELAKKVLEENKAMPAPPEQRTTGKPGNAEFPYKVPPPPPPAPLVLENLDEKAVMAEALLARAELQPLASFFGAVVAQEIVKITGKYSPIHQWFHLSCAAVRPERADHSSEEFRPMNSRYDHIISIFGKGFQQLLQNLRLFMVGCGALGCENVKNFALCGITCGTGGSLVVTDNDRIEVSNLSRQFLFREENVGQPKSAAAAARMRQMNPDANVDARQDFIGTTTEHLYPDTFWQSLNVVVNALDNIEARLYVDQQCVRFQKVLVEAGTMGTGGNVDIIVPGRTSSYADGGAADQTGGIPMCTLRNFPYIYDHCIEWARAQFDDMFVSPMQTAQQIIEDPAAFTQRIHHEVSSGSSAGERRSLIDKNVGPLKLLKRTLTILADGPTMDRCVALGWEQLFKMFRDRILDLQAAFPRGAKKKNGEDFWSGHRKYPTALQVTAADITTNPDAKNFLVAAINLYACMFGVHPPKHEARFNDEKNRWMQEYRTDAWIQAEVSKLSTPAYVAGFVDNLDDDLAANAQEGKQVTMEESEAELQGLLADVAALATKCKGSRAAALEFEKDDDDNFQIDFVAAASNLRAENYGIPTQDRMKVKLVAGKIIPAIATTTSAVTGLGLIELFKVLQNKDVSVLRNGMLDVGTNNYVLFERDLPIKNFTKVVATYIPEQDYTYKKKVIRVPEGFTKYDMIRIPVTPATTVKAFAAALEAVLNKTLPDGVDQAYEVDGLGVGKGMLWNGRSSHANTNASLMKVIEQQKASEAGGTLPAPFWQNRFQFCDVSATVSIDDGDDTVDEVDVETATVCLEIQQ
In words: Leishmania donovani Ubiquitin Activating Enzyme (LdE1). The following applies: 30 µM. In kind it is functional.

Assay [3] concerns the target Sialic acid-binding Ig-like lectin 9 (Homo sapiens) (UniProt Q9Y336). In words: Hs-Siglec9 ALPHAscreen SOP 20170721. The settings on record: 10 µM.
In another assay the test system is Trypanosoma cruzi. Description: Trypanosoma cruzi phosphomannomutase and mannose-1-phosphate guanylyltransferase assay. The following applies: 10 µM. Type of assay: functional.
The target in assay [4] is T2, Arginase-2, mitochondrial (Homo sapiens) (UniProt P78540).
T2 sequence (whole entry): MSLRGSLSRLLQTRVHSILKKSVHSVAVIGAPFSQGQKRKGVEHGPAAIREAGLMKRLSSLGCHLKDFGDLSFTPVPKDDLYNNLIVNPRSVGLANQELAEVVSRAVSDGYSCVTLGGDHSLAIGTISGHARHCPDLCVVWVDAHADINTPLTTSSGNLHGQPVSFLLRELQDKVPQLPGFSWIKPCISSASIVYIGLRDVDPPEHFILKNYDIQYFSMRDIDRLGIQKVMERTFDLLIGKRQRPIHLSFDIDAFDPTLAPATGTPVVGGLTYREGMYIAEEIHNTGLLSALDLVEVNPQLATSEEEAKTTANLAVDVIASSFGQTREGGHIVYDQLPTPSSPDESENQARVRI
Description: in vitro enzyme assay to detect the production of urea directly proportional to the activity of Arginase II. Note: in the data most compounds retested in dose-response had high values. In kind it is functional. The settings on record: 33.3 µM.

The target in assay [5] is T3, Proteasome subunit beta (Trypanosoma cruzi) (UniProt O96673).
T3 sequence (whole entry): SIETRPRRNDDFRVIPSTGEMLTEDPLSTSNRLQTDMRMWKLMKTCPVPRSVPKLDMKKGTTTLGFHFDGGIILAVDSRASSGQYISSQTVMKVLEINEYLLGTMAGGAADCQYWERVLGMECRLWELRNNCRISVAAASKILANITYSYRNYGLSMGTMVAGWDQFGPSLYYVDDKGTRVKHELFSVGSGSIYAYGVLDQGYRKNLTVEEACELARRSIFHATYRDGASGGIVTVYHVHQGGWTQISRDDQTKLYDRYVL
Description: Trypanosoma cruzi proteasome chymotrypsin-like activity (TcProtChymo) assay. Note: in the data most compounds retested in dose-response had high values. Type of assay: functional. The following applies: 9.37 µM.

The species entered for another assay is Homo sapiens. In words: To identify inhibition of the IFN signalling (Jak-Stat) pathway via expression of an eGFP reporter gene under the control of an IFN-stimulated response element (ISRE) containing MxA promoter. Type of assay: functional. The following applies: 30 µM. A general note: Reporter assays use an easily measured gene product as a stand-in for the process of interest.

For assay [6], the target named is T4, Tyrosyl-tRNA synthetase, putative (Trypanosoma cruzi (strain CL Brener)) (UniProt Q4DSP6).
T4 sequence (whole entry): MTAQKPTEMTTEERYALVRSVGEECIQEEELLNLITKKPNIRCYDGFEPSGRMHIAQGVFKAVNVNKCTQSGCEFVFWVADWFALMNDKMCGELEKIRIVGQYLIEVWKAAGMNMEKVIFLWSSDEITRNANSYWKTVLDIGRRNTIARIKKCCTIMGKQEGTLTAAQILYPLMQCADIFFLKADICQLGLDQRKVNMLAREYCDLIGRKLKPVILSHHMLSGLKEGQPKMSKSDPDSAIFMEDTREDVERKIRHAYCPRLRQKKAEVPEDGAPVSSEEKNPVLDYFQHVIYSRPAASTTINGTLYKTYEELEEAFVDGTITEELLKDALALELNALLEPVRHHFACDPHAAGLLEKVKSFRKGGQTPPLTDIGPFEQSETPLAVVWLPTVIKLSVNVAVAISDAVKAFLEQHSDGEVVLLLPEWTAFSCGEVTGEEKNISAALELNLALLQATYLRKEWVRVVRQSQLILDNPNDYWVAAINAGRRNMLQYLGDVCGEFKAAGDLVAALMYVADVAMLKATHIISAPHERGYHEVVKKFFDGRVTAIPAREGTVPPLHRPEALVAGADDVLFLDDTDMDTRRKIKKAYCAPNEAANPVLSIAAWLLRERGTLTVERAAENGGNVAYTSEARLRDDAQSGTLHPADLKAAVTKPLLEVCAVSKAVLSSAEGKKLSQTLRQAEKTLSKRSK
Description: Trypanosoma cruzi tyrosyl tRNA synthetase (TcYRS) _High Tyrosine SOP. Note: in the data most compounds retested in dose-response had high values. In kind it is functional. The settings on record: 30 µM.

The target in assay [7] is T4, Tyrosyl-tRNA synthetase, putative (Trypanosoma cruzi (strain CL Brener)). In words: Trypanosoma cruzi tyrosyl tRNA synthetase (TcYRS) SOP. The settings on record: 30 µM. Type of assay: functional.
Assay [8] addresses Chromo domain-containing protein 1 (Saccharomyces cerevisiae (strain ATCC 204508 / S288c) (Baker's yeast)) (UniProt P32657). Description: ScCHD-1 Enzyme Inhibition Assay. Note: in the data most compounds retested in dose-response had high values. In kind it is functional. The following applies: 30 µM.

These results are taken from ChEMBL document CHEMBL3988442, “University of Dundee, Small-Polar-MMV Screening Library” (2021).

For some assays here: Measured potencies and affinities stand elsewhere.

Sialic acid-binding Ig-like lectin 9 (Homo sapiens), sequence (Q9Y336 whole entry): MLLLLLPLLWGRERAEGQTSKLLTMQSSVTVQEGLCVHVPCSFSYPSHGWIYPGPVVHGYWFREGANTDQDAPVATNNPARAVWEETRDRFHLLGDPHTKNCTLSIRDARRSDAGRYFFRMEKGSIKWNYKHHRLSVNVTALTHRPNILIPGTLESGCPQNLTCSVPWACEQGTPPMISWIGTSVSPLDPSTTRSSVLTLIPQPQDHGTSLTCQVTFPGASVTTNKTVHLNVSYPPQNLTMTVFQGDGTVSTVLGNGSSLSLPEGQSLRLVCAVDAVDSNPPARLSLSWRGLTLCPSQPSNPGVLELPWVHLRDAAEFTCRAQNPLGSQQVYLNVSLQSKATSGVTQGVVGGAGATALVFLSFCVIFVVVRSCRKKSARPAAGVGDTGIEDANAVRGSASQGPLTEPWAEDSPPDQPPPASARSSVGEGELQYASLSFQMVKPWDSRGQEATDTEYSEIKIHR
Chromo domain-containing protein 1 (Saccharomyces cerevisiae (strain ATCC 204508 / S288c) (Baker's yeast)), sequence (P32657 whole entry, the tested form may be a part): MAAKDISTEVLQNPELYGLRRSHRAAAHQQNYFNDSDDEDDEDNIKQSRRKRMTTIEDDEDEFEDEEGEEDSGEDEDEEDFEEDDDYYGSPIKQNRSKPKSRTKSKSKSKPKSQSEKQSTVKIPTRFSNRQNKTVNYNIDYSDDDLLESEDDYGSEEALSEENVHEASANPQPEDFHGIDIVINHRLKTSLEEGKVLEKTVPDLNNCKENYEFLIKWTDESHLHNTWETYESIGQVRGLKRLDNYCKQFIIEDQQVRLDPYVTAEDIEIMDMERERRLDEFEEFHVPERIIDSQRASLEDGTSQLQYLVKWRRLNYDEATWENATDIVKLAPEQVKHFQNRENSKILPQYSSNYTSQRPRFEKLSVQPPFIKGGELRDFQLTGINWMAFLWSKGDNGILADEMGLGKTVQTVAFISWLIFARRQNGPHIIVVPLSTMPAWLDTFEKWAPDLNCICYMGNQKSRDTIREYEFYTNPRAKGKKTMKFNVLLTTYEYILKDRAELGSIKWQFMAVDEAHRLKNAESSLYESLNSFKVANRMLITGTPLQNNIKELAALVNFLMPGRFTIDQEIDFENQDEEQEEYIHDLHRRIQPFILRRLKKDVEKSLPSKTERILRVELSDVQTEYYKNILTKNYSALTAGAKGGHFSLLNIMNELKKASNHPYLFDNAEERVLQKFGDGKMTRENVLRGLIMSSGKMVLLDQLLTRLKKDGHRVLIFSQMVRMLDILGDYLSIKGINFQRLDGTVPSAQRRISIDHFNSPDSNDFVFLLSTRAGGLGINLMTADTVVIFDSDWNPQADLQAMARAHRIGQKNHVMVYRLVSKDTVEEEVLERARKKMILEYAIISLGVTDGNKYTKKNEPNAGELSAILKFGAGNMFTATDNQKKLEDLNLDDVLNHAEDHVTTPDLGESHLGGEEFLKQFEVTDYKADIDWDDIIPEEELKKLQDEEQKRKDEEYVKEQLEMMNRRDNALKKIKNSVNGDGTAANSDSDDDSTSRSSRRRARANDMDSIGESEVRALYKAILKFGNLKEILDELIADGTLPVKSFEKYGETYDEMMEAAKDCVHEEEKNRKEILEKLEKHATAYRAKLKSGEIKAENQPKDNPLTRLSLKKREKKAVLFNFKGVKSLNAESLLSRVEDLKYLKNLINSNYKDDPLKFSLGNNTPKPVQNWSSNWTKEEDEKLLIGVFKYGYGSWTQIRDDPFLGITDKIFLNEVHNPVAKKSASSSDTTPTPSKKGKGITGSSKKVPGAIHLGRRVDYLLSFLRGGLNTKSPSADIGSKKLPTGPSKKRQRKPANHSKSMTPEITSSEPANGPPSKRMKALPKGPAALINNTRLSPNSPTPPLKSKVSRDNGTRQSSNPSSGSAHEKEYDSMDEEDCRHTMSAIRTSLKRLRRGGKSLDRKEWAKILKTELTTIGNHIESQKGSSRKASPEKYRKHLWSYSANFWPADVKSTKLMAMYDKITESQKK
Protein translocase subunit SecA (Escherichia coli (strain K12)), sequence (P10408 whole entry): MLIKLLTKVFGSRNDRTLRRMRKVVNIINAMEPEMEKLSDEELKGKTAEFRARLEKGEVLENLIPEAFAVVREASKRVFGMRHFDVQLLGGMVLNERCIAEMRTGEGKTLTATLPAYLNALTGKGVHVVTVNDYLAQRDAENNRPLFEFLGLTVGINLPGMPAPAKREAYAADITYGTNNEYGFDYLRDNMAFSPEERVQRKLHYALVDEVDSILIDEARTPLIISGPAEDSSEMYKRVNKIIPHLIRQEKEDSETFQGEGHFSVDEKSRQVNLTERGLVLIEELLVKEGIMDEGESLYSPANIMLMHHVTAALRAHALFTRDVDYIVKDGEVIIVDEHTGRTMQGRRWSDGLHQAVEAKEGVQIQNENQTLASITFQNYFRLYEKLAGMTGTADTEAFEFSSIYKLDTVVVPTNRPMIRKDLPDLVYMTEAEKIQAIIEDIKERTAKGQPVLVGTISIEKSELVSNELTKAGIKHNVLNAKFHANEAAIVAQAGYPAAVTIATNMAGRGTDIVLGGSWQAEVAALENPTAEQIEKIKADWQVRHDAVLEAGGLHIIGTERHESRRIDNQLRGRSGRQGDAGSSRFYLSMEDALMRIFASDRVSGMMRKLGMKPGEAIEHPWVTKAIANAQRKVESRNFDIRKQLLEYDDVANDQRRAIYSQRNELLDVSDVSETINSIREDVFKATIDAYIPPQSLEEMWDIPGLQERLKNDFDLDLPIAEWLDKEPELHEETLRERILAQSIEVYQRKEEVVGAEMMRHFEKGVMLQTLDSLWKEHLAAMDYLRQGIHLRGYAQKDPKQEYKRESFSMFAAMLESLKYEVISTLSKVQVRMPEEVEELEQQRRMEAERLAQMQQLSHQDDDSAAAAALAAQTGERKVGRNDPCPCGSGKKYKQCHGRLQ

Consider `Cc1cnn(CC2CN(CC(=O)NCCc3cccs3)CCO2)c1` (stereo not given), for which the Percent Effect is -3.45% in assay [1]; 0% in assay [2]; 6.55% in assay [3]; -4.62% in the assay with Trypanosoma cruzi; 0.887% in [4]; 3.48% in assay [5]. Besides, the Percent Effect was 9.62% in the assay listed under Homo sapiens, 4.74% in assay [6], -2.56% in assay [7] and -0.407% in [8].
On to `Cc1ccccc1-c1cc(C(=O)NCCN2CCCS2(=O)=O)[nH]n1`, for which the Percent Effect in assay [1] was -1.9%; in assay [2], 12.8%; in [3] it was -10.8%; with Trypanosoma cruzi, 9.3%; in assay [4], -2.05%; in [5], 5.72%. The Percent Effect in the assay filed under Homo sapiens is 4.69%; in [6], 5.26%; in assay [7] it was 20.5%; in assay [8], -1.78%.
As for `CC(NC(=O)N1CCN(CCc2ccccc2)CC1)c1nncn1C` (stereo not given), the Percent Effect in assay [1] was -5.57%; in assay [2], 5.33%; in assay [3], 0.0136%; in the assay with Trypanosoma cruzi, 3.41%; in assay [4], 0.444%; in assay [5], 7.55%. Besides, the Percent Effect in the assay listed under Homo sapiens was 13.6%; in [6], 2.63%; in assay [7], -20.5%; in [8], -8.2%.
As to `CCc1ccc(O)c(C(=O)NC2CCN(S(=O)(=O)CC)CC2)c1`, the Percent Effect in assay [1] was -6.37%; in [2] it was 17.9%; in [3], -17.5%; with Trypanosoma cruzi, 5.35%; in [4], -4.92%; in [5] it was 10.2%. Moreover, the Percent Effect in the assay filed under Homo sapiens was 20.5%; in assay [6], 1.44%; in [7], 22.9%; in assay [8] it was -10.9%.
Take `CC(C)n1[nH]c(=O)c2c1NC(=O)CC2c1ccc2ncccc2c1` (stereo not given): the Percent Effect in assay [1] is -1.16%; in assay [2] it was 5.41%; in [3], 0.703%; in the assay with Trypanosoma cruzi, -2.62%; in assay [4] it was -5.94%; in assay [5] it was 10.6%. For the same compound, the Percent Effect in the assay filed under Homo sapiens came to 17.7%; in [6] it was 4.79%; in assay [7] it was 9.76%; in [8] it was 2.28%.
With `COc1cccc(CN2CCC3(CCN(C(=O)[C@H]4CCCO4)CC3)C2)c1`, the Percent Effect is -2.54% in assay [1]; 22.1% in assay [2]; -5.6% in assay [3]; 0.188% with Trypanosoma cruzi; 0% in [4]; 12.6% in assay [5]. Besides, the Percent Effect in the assay filed under Homo sapiens is -14.8%; in assay [6], 10.6%; in [7], -2.5%; in assay [8], -10.4%.
Take `CC(C)(O)CN1CCN(C(=O)c2cc(Cl)cc3cccnc23)CC1`: the Percent Effect in [1] was -3.15%; in [2] it was -5.13%; in assay [3], 5.39%; with Trypanosoma cruzi, 2.54%; in [4] it was 6.15%; in [5], 9.13%. The Percent Effect is -3.27% in the assay filed under Homo sapiens, 2.39% in [6], 1.21% in [7] and -5.6% in [8].
With `COc1ccc(CC(=O)NC2(C)CCS(=O)(=O)C2)cc1F` (stereo not given), the Percent Effect in assay [1] is -0.834%; in [2], 10.7%; in [3] it was -4.85%; with Trypanosoma cruzi it was 0.803%; in assay [4], -1.77%; in [5] it was 4.5%. The Percent Effect in the assay listed under Homo sapiens was 8.89%; in assay [6] it was 5.79%; in [7], 12.8%; in assay [8] it was -12.7%.
On to `O=C(C1=CCCCC1)N1CCC2(CC1)COC(COc1ccccn1)C2` (stereo not given), for which the Percent Effect was -4.78% in [1]; 9.09% in assay [2]; 2.76% in assay [3]; -0.292% in the assay with Trypanosoma cruzi; -0.405% in [4]; 18.1% in assay [5]. Also, the Percent Effect was -0.0236% in the assay listed under Homo sapiens, 3.68% in [6], 17.9% in assay [7] and -3.36% in assay [8].
`c1cnnc(N2CCCC2CNCc2nc(-c3ccsc3)no2)c1` (stereo not given): the Percent Effect is -4.07% in assay [1]; -23.1% in assay [2]; -7.35% in assay [3]; 9.11% with Trypanosoma cruzi; -6.15% in assay [4]; 0.256% in assay [5]. The Percent Effect is -10.2% in the assay filed under Homo sapiens, 5.26% in assay [6], 6.02% in assay [7] and -1.74% in [8].
Take `Cc1ccsc1C(=O)N1Cc2ccccc2C2(CCN(C)CC2)C1`: the Percent Effect was -4.41% in [1]; -1.3% in assay [2]; -5.71% in [3]; -5.55% in the assay with Trypanosoma cruzi; -2.02% in [4]; 5.56% in assay [5]. In addition, the Percent Effect in the assay listed under Homo sapiens was -24.7%; in assay [6] it was 1.58%; in assay [7] it was 2.56%; in assay [8], -2.8%.
